In the supplement of paper PMC4466140:

Biological target: AgAbp1
Assay: SPOT peptide array binding signal intensity (averaged, normalized) (arbitrary units (background-subtracted, floor 0; scale differs between SH3 domains)); higher = stronger binding of the SH3 domain to the peptide
Outline: (§1)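 SH3 domains from four yeast species were expressed as GST fusions in E. coli BL21(DE3) and purified on glutathione Sepharose. Each was incubated at 10 μg/ml overnight at 4°C in TBS-based blocking buffer on cellulose membranes bearing synthetic 15-mer peptides, in which serines replaced cysteines. Bound protein was detected with anti-GST antibody, an HRP anti-mouse secondary and luminol, then imaged and quantified with Genespotter. The binding signal is the normalized, background-subtracted spot intensity averaged over replicates, in arbitrary units that are not the same from one domain to another.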

Question: For FFRRSELYLPNSSKA, which “SPOT peptide array binding signal intensity” value is on record?
Answer: 2

Biological target: AgBbc1
Assay: as above
Outline: as §1

Question: With FFRRSELYLPNSSKA as the binder, how does the “SPOT peptide array binding signal intensity” value read?
Answer: 3.75

Biological target: AgBem1-D1
Assay: as above
Outline: as §1

Question: For FFRRSELYLPNSSKA, which “SPOT peptide array binding signal intensity” value is on record?
Answer: 31.5

Biological target: AgBzz1-D1
Assay: as above
Outline: as §1

Question: Which “SPOT peptide array binding signal intensity” value does the source give for FFRRSELYLPNSSKA here?
Answer: 26.5

Biological target: AgBzz1-D2
Assay: as above
Outline: as §1

Question: For FFRRSELYLPNSSKA, which “SPOT peptide array binding signal intensity” value is on record?
Answer: 22.5

Biological target: AgCyk3
Assay: as above
Outline: as §1

Question: Which “SPOT peptide array binding signal intensity” value does the source give for FFRRSELYLPNSSKA here?
Answer: ≤ 0

Biological target: AgFus1
Assay: as above
Outline: as §1

Question: With FFRRSELYLPNSSKA as the binder, how does the “SPOT peptide array binding signal intensity” value read?
Answer: 162

Biological target: AgHof1
Assay: as above
Outline: as §1

Question: With FFRRSELYLPNSSKA as the binder, how does the “SPOT peptide array binding signal intensity” value read?
Answer: 25

Biological target: AgHse1
Assay: as above
Outline: as §1

Question: How did the “SPOT peptide array binding signal intensity” value turn out when FFRRSELYLPNSSKA was run?
Answer: 1000

Biological target: AgLsb1
Assay: as above
Outline: as §1

Question: FFRRSELYLPNSSKA was tested. Which “SPOT peptide array binding signal intensity” value did it give?
Answer: 1.75

Biological target: AgLsb4
Assay: as above
Outline: as §1

Question: With FFRRSELYLPNSSKA as the binder, how does the “SPOT peptide array binding signal intensity” value read?
Answer: 47.5

Biological target: AgMyo5
Assay: as above
Outline: as §1

Question: FFRRSELYLPNSSKA was tested. Which “SPOT peptide array binding signal intensity” value did it give?
Answer: 7.25

Biological target: AgNbp2
Assay: as above
Outline: as §1

Question: For FFRRSELYLPNSSKA, which “SPOT peptide array binding signal intensity” value is on record?
Answer: 11

Biological target: AgRvs167
Assay: as above
Outline: as §1

Question: With FFRRSELYLPNSSKA as the binder, how does the “SPOT peptide array binding signal intensity” value read?
Answer: 1.67

Biological target: AgSho1
Assay: as above
Outline: as §1

Question: FFRRSELYLPNSSKA was tested. Which “SPOT peptide array binding signal intensity” value did it give?
Answer: 25

Biological target: AgSla1-D1-D2
Assay: as above
Outline: as §1

Question: FFRRSELYLPNSSKA was tested. Which “SPOT peptide array binding signal intensity” value did it give?
Answer: 122

Biological target: AgSla1-D3
Assay: as above
Outline: as §1

Question: How did the “SPOT peptide array binding signal intensity” value turn out when FFRRSELYLPNSSKA was run?
Answer: 5.5

Biological target: CaAbp1-D1
Assay: as above
Outline: as §1

Question: How did the “SPOT peptide array binding signal intensity” value turn out when FFRRSELYLPNSSKA was run?
Answer: 70

Biological target: CaAbp1-D2
Assay: as above
Outline: as §1

Question: With FFRRSELYLPNSSKA as the binder, how does the “SPOT peptide array binding signal intensity” value read?
Answer: 51.5

Biological target: CaBbc1
Assay: as above
Outline: as §1

Question: Which “SPOT peptide array binding signal intensity” value does the source give for FFRRSELYLPNSSKA here?
Answer: 0.25

Biological target: CaBem1-D1
Assay: as above
Outline: as §1

Question: For FFRRSELYLPNSSKA, which “SPOT peptide array binding signal intensity” value is on record?
Answer: 9

Biological target: CaBzz1-D1
Assay: as above
Outline: as §1

Question: For FFRRSELYLPNSSKA, which “SPOT peptide array binding signal intensity” value is on record?
Answer: 95

Biological target: CaBzz1-D2
Assay: as above
Outline: as §1

Question: With FFRRSELYLPNSSKA as the binder, how does the “SPOT peptide array binding signal intensity” value read?
Answer: 32.2

Biological target: CaCyk3
Assay: as above
Outline: as §1

Question: For FFRRSELYLPNSSKA, which “SPOT peptide array binding signal intensity” value is on record?
Answer: ≤ 0

Biological target: CaFus1
Assay: as above
Outline: as §1

Question: For FFRRSELYLPNSSKA, which “SPOT peptide array binding signal intensity” value is on record?
Answer: 624

Biological target: CaHof1
Assay: as above
Outline: as §1

Question: How did the “SPOT peptide array binding signal intensity” value turn out when FFRRSELYLPNSSKA was run?
Answer: ≤ 0

Biological target: CaHse1
Assay: as above
Outline: as §1

Question: How did the “SPOT peptide array binding signal intensity” value turn out when FFRRSELYLPNSSKA was run?
Answer: 3

Biological target: CaLsb1
Assay: as above
Outline: as §1

Question: For FFRRSELYLPNSSKA, which “SPOT peptide array binding signal intensity” value is on record?
Answer: 0.5

Biological target: CaLsb4
Assay: as above
Outline: as §1

Question: For FFRRSELYLPNSSKA, which “SPOT peptide array binding signal intensity” value is on record?
Answer: 13

Biological target: CaMyo5
Assay: as above
Outline: as §1

Question: For FFRRSELYLPNSSKA, which “SPOT peptide array binding signal intensity” value is on record?
Answer: 14.2

Biological target: CaNbp2
Assay: as above
Outline: as §1

Question: Which “SPOT peptide array binding signal intensity” value does the source give for FFRRSELYLPNSSKA here?
Answer: 89

Biological target: CaRvs167
Assay: as above
Outline: as §1

Question: Which “SPOT peptide array binding signal intensity” value does the source give for FFRRSELYLPNSSKA here?
Answer: 4.5

Biological target: CaRvs167-3
Assay: as above
Outline: as §1

Question: How did the “SPOT peptide array binding signal intensity” value turn out when FFRRSELYLPNSSKA was run?
Answer: 16.2

Biological target: CaSho1
Assay: as above
Outline: as §1

Question: FFRRSELYLPNSSKA was tested. Which “SPOT peptide array binding signal intensity” value did it give?
Answer: 318

Biological target: CaSla1-D1-D2
Assay: as above
Outline: as §1

Question: FFRRSELYLPNSSKA was tested. Which “SPOT peptide array binding signal intensity” value did it give?
Answer: ≤ 0

Biological target: CaSla1-D3
Assay: as above
Outline: as §1

Question: Which “SPOT peptide array binding signal intensity” value does the source give for FFRRSELYLPNSSKA here?
Answer: ≤ 0

Biological target: ScAbp1
Assay: as above
Outline: as §1

Question: How did the “SPOT peptide array binding signal intensity” value turn out when FFRRSELYLPNSSKA was run?
Answer: 47

Biological target: ScBbc1
Assay: as above
Outline: as §1

Question: Which “SPOT peptide array binding signal intensity” value does the source give for FFRRSELYLPNSSKA here?
Answer: ≤ 0

Biological target: ScBem1-D1
Assay: as above
Outline: as §1

Question: For FFRRSELYLPNSSKA, which “SPOT peptide array binding signal intensity” value is on record?
Answer: 18

Biological target: ScBzz1-D1
Assay: as above
Outline: as §1

Question: FFRRSELYLPNSSKA was tested. Which “SPOT peptide array binding signal intensity” value did it give?
Answer: 11

Biological target: ScBzz1-D2
Assay: as above
Outline: as §1

Question: For FFRRSELYLPNSSKA, which “SPOT peptide array binding signal intensity” value is on record?
Answer: 20

Biological target: ScCyk3
Assay: as above
Outline: as §1

Question: For FFRRSELYLPNSSKA, which “SPOT peptide array binding signal intensity” value is on record?
Answer: 24

Biological target: ScFus1
Assay: as above
Outline: as §1

Question: How did the “SPOT peptide array binding signal intensity” value turn out when FFRRSELYLPNSSKA was run?
Answer: 206

Biological target: ScHof1
Assay: as above
Outline: as §1

Question: With FFRRSELYLPNSSKA as the binder, how does the “SPOT peptide array binding signal intensity” value read?
Answer: 1

Biological target: ScHse1
Assay: as above
Outline: as §1

Question: How did the “SPOT peptide array binding signal intensity” value turn out when FFRRSELYLPNSSKA was run?
Answer: 1290

Biological target: ScLsb1
Assay: as above
Outline: as §1

Question: How did the “SPOT peptide array binding signal intensity” value turn out when FFRRSELYLPNSSKA was run?
Answer: 6.25

Biological target: ScLsb2
Assay: as above
Outline: as §1

Question: For FFRRSELYLPNSSKA, which “SPOT peptide array binding signal intensity” value is on record?
Answer: 2

Biological target: ScLsb3
Assay: as above
Outline: as §1

Question: With FFRRSELYLPNSSKA as the binder, how does the “SPOT peptide array binding signal intensity” value read?
Answer: 34.5

Biological target: ScLsb4
Assay: as above
Outline: as §1

Question: For FFRRSELYLPNSSKA, which “SPOT peptide array binding signal intensity” value is on record?
Answer: 8

Biological target: ScMyo3
Assay: as above
Outline: as §1

Question: How did the “SPOT peptide array binding signal intensity” value turn out when FFRRSELYLPNSSKA was run?
Answer: 3.5

Biological target: ScMyo5
Assay: as above
Outline: as §1

Question: With FFRRSELYLPNSSKA as the binder, how does the “SPOT peptide array binding signal intensity” value read?
Answer: 8.5

Biological target: ScNbp2
Assay: as above
Outline: as §1

Question: Which “SPOT peptide array binding signal intensity” value does the source give for FFRRSELYLPNSSKA here?
Answer: 42.5

Biological target: ScPex13
Assay: as above
Outline: as §1

Question: How did the “SPOT peptide array binding signal intensity” value turn out when FFRRSELYLPNSSKA was run?
Answer: ≤ 0

Biological target: ScRvs167
Assay: as above
Outline: as §1

Question: FFRRSELYLPNSSKA was tested. Which “SPOT peptide array binding signal intensity” value did it give?
Answer: 3.17

Biological target: ScSho1
Assay: as above
Outline: as §1

Question: Which “SPOT peptide array binding signal intensity” value does the source give for FFRRSELYLPNSSKA here?
Answer: 201

Biological target: ScSla1-D1-D2
Assay: as above
Outline: as §1

Question: FFRRSELYLPNSSKA was tested. Which “SPOT peptide array binding signal intensity” value did it give?
Answer: 12

Biological target: ScSla1-D3
Assay: as above
Outline: as §1

Question: For FFRRSELYLPNSSKA, which “SPOT peptide array binding signal intensity” value is on record?
Answer: 0.5

Biological target: SpAbp1-D1
Assay: as above
Outline: as §1

Question: For FFRRSELYLPNSSKA, which “SPOT peptide array binding signal intensity” value is on record?
Answer: 45

Biological target: SpBbc1
Assay: as above
Outline: as §1

Question: FFRRSELYLPNSSKA was tested. Which “SPOT peptide array binding signal intensity” value did it give?
Answer: ≤ 0

Biological target: SpBzz1-D1
Assay: as above
Outline: as §1

Question: For FFRRSELYLPNSSKA, which “SPOT peptide array binding signal intensity” value is on record?
Answer: 111
